Bioassay records (PubChem BioAssay)
VDR inh: blocks the human vitamin D receptor | P11473 | VDR-SRC2-3 peptide fluorescence polarization, 2 h | Potency, µM, inactives show max response, negative = inhibition, usual class: inhibitors | 400,000 tested, 0.93% active | AID 504847; also: potency is read from the fitted curve at half-maximal effect; % is scaled to controls: 0 for no effect and ±100 for the full control effect
Target sequence (P11473 whole entry, looked up): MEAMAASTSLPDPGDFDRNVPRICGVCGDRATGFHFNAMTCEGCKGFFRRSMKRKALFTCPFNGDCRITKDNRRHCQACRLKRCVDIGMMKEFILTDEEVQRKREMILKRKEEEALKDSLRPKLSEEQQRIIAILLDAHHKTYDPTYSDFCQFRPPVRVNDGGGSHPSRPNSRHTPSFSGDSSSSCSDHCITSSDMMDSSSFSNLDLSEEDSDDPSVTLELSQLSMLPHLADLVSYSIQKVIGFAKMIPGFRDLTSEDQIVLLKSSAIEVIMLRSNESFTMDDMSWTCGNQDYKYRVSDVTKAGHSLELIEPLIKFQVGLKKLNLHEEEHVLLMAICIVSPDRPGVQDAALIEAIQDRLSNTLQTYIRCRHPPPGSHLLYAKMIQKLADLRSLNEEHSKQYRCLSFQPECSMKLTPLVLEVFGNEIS
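Fluorescence polarization assay measuring small-molecule disruption of VDR binding to the coregulator peptide SRC2-3. Compounds were pin-transferred (23 nl) into the reagent mix and incubated 2 h at room temperature before reading.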
WRN inhibitor: inhibitors of human WRN helicase; WRN helicase unwinding, fluorescent forked duplex, kinetic; Q14191; Potency, µM (highest dose often 114 µM), without a hit: at the highest dose activity change, negative = inhibition, actives largely listed as inhibitors; 360,000 tested, 0.46% active; also: potency is read from the fitted curve at half-maximal effect; % is scaled to controls: 0 for no effect and ±100 for the full control effect; nearly all actives have a fitted effect of over 55% in size
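WRN at 20 nM final was preincubated with compound for 15 min at room temperature; reaction started with 100 nM forked duplex oligonucleotide carrying fluorophore and quencher plus 2 mM ATP (final). Unwinding followed kinetically by red fluorescence (ex 525/em 598 nm).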
FEN1 inhibitor: inhibitors of human flap endonuclease 1. Potency, µM (titrated, usually from 114 µM), for inactives: top-dose activity change, negative = inhibition, actives largely listed as inhibitors. P39748. 390,000 tested, 0.35% active. Recombinant FEN1 flap cleavage, fluorescence, 15 min; also: potency is read from the fitted curve at half-maximal effect; % is scaled to controls: 0 for no effect and ±100 for the full control effect; nearly all actives have a fitted effect of over 65% in size
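Steps: FEN1 (10 nM) dispensed; compound added by pin tool; 15 min at room temperature; substrate added to 50 nM final; reads at 0 min and 15 min; data normalized and fitted (four-parameter Hill).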
PLK1 PBD inh: PLK1 (human) polo-box domain binding inhibition; P53350; Plk1 PBD binding of FITC phosphopeptide, fluorescence polarization; Potency, µM, for the others: max response, negative = inhibition, hits mostly inhibitors; 360,000 tested, 2.8% active; AID 720504; also: potency is read from the fitted curve at half-maximal effect; series mostly up to about 57 µM; % is scaled to controls: 0 for no effect and ±100 for the full control effect; nearly all actives have a fitted effect of over 65% in size
PI5P4K alpha inh: inhibitors of human PI5P4K alpha. max response, %. AID 652105. P48426. PI5P4Kalpha enzyme, ADP-Glo luminescence, 60 min; hits give low values. 330,000 tested, 1.2% active; active = max response of -50% or lower; inconclusive = between -30% and -50%; inactive = -30% or higher; also: value at the top dose of about 77 µM; % is scaled to controls: 0 for no effect and ±100 for the full control effect
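Luminescence from ADP-Glo served as readout of PI5P4Kalpha activity in a qHTS format. Reaction: enzyme, substrate, compound, ATP at 5 microM final, 60 min at RT.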
TCR act: activates T cell receptor signaling; primary human leukocytes, anti-CD3, IL-2 HTRF, 48 h; Potency, µM (top dose mostly 9.22 µM), without a hit: at the highest dose activation of IL-2 secretion, usual class: activators; 330,000 tested, under 10 active; AID 504894; also: % of control where 0% means no effect
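HTRF read-out of IL-2 secretion: europium cryptate donor excited at 320nm, d2 acceptor emission at 665nm. Cells were primary human leukocytes incubated 48 hr with compounds and a-CD3 beads, supplying TCR signal only.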
An asterisk follows results filed as active; u = inconclusive; x = not tested or not shown; [ ] = another dose, or the depositor's remark. In the library only some 3.7% were active in any assay of this set; here they are far more common. Unless noted, calls follow the shape of the dose curve; as a rule, active = well fitted curve in the direction sought with a large enough effect; inconclusive = small, poorly fitted or top-dose-only effect, or another doubt; inactive = no such curve, though single readings can be large; an effect the other way counts as inactive or inconclusive.

SMILES	VDR inh	WRN inhibitor	FEN1 inhibitor	PLK1 PBD inh	PI5P4K alpha inh	TCR act
COC(=O)C(O)(c1ccc(NC(=S)NC(=O)c2ccc(Cl)cc2Cl)c(C)c1)C(F)(F)F (centres undefined)	u	-4.9%	-14.7%	21.2µM*	-12.1	-1.5%[46.1 µM]
c1ccc([Se]c2c(-c3ccccc3)[se]c3ccccc23)cc1	63.1µM*	x	x	x	x	x
O=C1NC(=O)N(Cc2ccc(F)cc2)C(=O)/C1=C\c1ccc(N2CCCC2)cc1	79.4µM*	u	u	1.5µM*	-58.9*	6.4%
Cc1cc(/C=C2\C(=O)NC(=O)N(Cc3ccccc3)C2=O)c(C)n1C1CC1	2.4%	-14.0%	3.3%	-14.2%	-7.1	-8.3%
O=C(O)COc1ccc(Cl)cc1Cl	-18.8%	5.4%	-1.3%	u	-8.3	-2.5%
CC1(C)C(C(Cl)Cl)C2(Cl)C(Cl)C(Cl)C1(Cl)C2(Cl)Cl (centres undefined)	-13.7%	x	x	x	x	x
CC1C(=O)OC2O[C@]3(C)CC[C@H]4C(C)CCC1[C@]24OO3 (some centres undefined)	-9.5%	x	x	x	x	x
CC1=C(C(=O)O)N2C(=O)C(NC(=O)c3nn(C)cc3[N+](=O)[O-])C2SC1 (centres undefined)	u	-11.2%	-6.5%	33.6µM*	-17.1	-7.9%
O=c1[nH]c(=S)[nH]c(O)c1N=Nc1ccc(SC(F)F)cc1	-6.2%	-26.9%	-1.6%	10.6µM*	-57.1*	1.6%
CC1C(=O)OC2CCN3CC=C(COC(=O)[C@](C)(O)[C@]1(C)O)C23 (some centres undefined)	9.9%	x	x	x	x	x
CSCC[C@H](NC(=O)[C@H](Cc1ccccc1)NC(=O)CNC(=O)CNC(=O)[C@@H](N)Cc1ccc(O)cc1)C(=O)O	-1.5%	x	x	x	x	x
CN(C)c1ccc([N+](=O)[O-])c([N+](=O)[O-])c1	-13.7%	-0.4%	-1.8%	-9.5%	-6.9	0.0%
CN1CCCCC1c1cccnc1 (centres undefined)	1.1%	x	x	x	x	x
Cc1cc(/C=C2\C(=O)NC(=O)N(c3ccc(Br)cc3)C2=O)c(C)n1C	13.6%	1.9%	-7.3%	-2.4%	-2.6	0.0%
CCOC(=O)[C@]12Cc3ccccc3[C@H]1N(C(C)C)C(=O)c1cc(OC)ccc12	x	-4.3%	x	7.52µM*	-0.9	x
COC(=O)C12C/C=C\Cc3ccccc3[C@@H]1CNC2=O (some centres undefined)	8.7%	x	x	x	x	x
CCOP(=S)(OCC)OCCSCC	-12.0%	x	x	x	x	x
CN(CCc1ccc(Cl)c(Cl)c1)[C@@H]1CCCC[C@@H]1N1CCCC1	-1.8%	x	x	x	x	x
NCC(=O)c1ccc(Cl)c(Cl)c1	x	x	0.2%	x	x	x
CCCSP(=S)(OCC)Oc1ccc(Cl)cc1Cl (centres undefined)	7.08µM*	x	x	x	x	x
COC(=O)[C@]1(C)CC[C@@]2(C)CC[C@@]3(C)C4=CCc5c(cc(O)c(O)c5C)[C@]4(C)CC[C@@]3(C)C2C1 (some centres undefined)	28.2µM*	x	x	x	x	x
CCOC(=O)[C@]12Cc3c(cc(OC)c(OC)c3OC)[C@H]1N(C)C(=O)c1cc(OC)ccc12	x	-0.3%	x	13.4µM*	0.5	x
CC(C)c1ccc(N=Nc2c(O)[nH]c(=O)[nH]c2=O)cc1	-0.2%	-0.4%	-1.2%	-0.8%	-21.0	3.8%
CCOc1nc(NC(C)C)nc(N2CC3CC(C2)c2cccc(=O)n2C3)n1 (centres undefined)	u	5.1%	u	7.52µM*	-24.2	9.1%
CCOC(=O)[C@]12Cc3c(cc(OC)c(OC)c3OC)[C@H]1N(C(C)C)C(=O)c1ccccc12	x	-3.8%	x	13.4µM*	-2.0	x
Cc1cc(C)cc(OCCOc2cccc(C=C3C(=O)NC(=O)NC3=O)c2)c1	u	-10.5%	u	5.97µM*	-51.3*	1.3%
CC(=O)NCC(N)C(=O)c1ccc(C)cc1 (centres undefined)	x	x	-6.7%	x	x	x
CCOC(=O)[C@]12Cc3cc(C)ccc3[C@H]1N(Cc1ccccc1)C(=O)c1cc(F)c(F)cc12	x	-3.3%	x	10.6µM*	8.1	x
CC(=O)C(Sc1ncnc2c1nnn2-c1ccc(F)cc1)C(=O)N(C)C (centres undefined)	50.1µM*	u	-5.9%	23.8µM*	-24.1	9.8%
